# Measured values: the supplement of paper PMC8728848
# The entries come from a sample that favours the strongest signals as a whole.
# B1: EcCDA (Encephalitazoon cuniculi), Q8SU65 (protein)
# chain: MLLCLLYFTSSWCSGSDVPDVCTNSGMIAINFVDGPVRGVTDRILNTLDELGVKATFSFTVNQKAVGNVGQLYRRAVEEGHNVALRVDPSMDEGYQCLSQDALENNVDREIDTIDGLSGTEIRYAAVPICNGQVNSEMYNILTERGVLPVGYTFCPYDYDDPVGEFESMIEGSDPKHHSFIILMHDGQEADTSRLENMVKIGKDKGYRFVNMDECLQGYKGAPGDPELSLRGKGVESIGKGFLPFFLMMLVRLL
# Columns and labels:
# Assay in all cases: glycan array binding signal (z-score within array); higher = stronger binding
# Settings in all cases: glycan notation: IUPAC condensed, linker removed
# [1] = biological target: Fuc(a1-2)[Gal(a1-3)]Gal(b1-4)Glc
# Procedure, shortened: (§1)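 The binding signal is a Z-score computed within each array. Data were drawn from 3228 arrays in the Consortium for Functional Glycomics database, restricted to those with a known protein sequence. Scores were averaged over arrays of the same protein sequence at different concentrations or buffers, and over linkers, and negative values can be taken as non-binding.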
# [2] = biological target: Fuc(a1-3)[Gal(b1-4)]GlcNAc
# Procedure, shortened: as §1
# [3] = biological target: Gal(a1-6)Glc
# Procedure, shortened: as §1
# [4] = biological target: Gal(b1-3)Gal
# Procedure, shortened: as §1
# [5] = biological target: Gal(b1-3)GalNAc(b1-3)Gal(b1-4)GlcNAc
# Procedure, shortened: as §1
# [6] = biological target: Gal(b1-3)GalNAc(b1-4)[Neu5Ac(a2-3)]Gal(b1-4)Glc
# Procedure, shortened: as §1
# [7] = biological target: Gal(b1-4)GlcNAc(b1-6)[Gal(b1-3)]GalNAc
# Procedure, shortened: as §1
# [8] = biological target: Gal3S(b1-3)GalNAc
# Procedure, shortened: as §1
# [9] = biological target: Gal3S(b1-4)Glc
# Procedure, shortened: as §1
# [10] = biological target: Gal3S(b1-4)Glc6S
# Procedure, shortened: as §1
# [11] = biological target: GalNAc(b1-3)Gal(a1-4)Gal(b1-4)GlcNAc
# Procedure, shortened: as §1
# [12] = biological target: GalNAc(b1-4)GlcNAc
# Procedure, shortened: as §1
# [13] = biological target: Man(a1-2)Man(a1-3)[Man(a1-3)[Man(a1-6)]Man(a1-6)]Man(b1-4)GlcNAc(b1-4)GlcNAc
# Procedure, shortened: as §1
# [14] = biological target: Man(a1-3)[Man(a1-6)]Man(a1-6)[Man(a1-3)]Man(b1-4)GlcNAc(b1-4)GlcNAc
# Procedure, shortened: as §1
# [15] = biological target: Neu5Ac(a2-3)Gal(b1-3)GalNAc(b1-3)Gal(a1-4)Gal(b1-4)Glc
# Procedure, shortened: as §1
# [16] = biological target: Neu5Ac(a2-3)Gal(b1-3)[Neu5Ac(a2-6)]GalNAc
# Procedure, shortened: as §1
# [17] = biological target: Neu5Ac(a2-3)Gal(b1-4)Glc
# Procedure, shortened: as §1
# [18] = biological target: Neu5Ac(a2-3)Gal(b1-4)GlcNAc6S
# Procedure, shortened: as §1
# [19] = biological target: Neu5Ac(a2-3)GalNAc
# Procedure, shortened: as §1
# [20] = biological target: Neu5Ac9Ac(a2-6)Gal(b1-4)GlcNAc
# Procedure, shortened: as §1
binder,measurement,setting,value
B1,glycan array binding signal (z-score),[1],2.96
same,glycan array binding signal (z-score),[2],-0.055
same,glycan array binding signal (z-score),[3],3.02
same,glycan array binding signal (z-score),[4],-0.337
same,glycan array binding signal (z-score),[5],-0.363
same,glycan array binding signal (z-score),[6],-0.234
same,glycan array binding signal (z-score),[7],-0.1
same,glycan array binding signal (z-score),[8],0.115
same,glycan array binding signal (z-score),[9],0.022
same,glycan array binding signal (z-score),[10],5.58
same,glycan array binding signal (z-score),[11],1.6
same,glycan array binding signal (z-score),[12],-0.289
same,glycan array binding signal (z-score),[13],-0.2
same,glycan array binding signal (z-score),[14],-0.34
same,glycan array binding signal (z-score),[15],-0.476
same,glycan array binding signal (z-score),[16],-0.318
same,glycan array binding signal (z-score),[17],-0.322
same,glycan array binding signal (z-score),[18],-0.284
same,glycan array binding signal (z-score),[19],0.071
same,glycan array binding signal (z-score),[20],4.58
